# Experimental data from PubChem BioAssay (Tox21).
# Values without a mark were called inactive. Records with an inconclusive call do not appear. A call without a number means that no potency is given here. The source made the active and inactive calls. Unless noted, the call rests on the fitted dose curve.
# Experiments:
# [1] = Nuclear factor erythroid 2-related factor 2/antioxidant responsive element (Nrf2/ARE) small molecule agonists: qHTS cell viability counter screen in human keratinocytes (AID 1919968; active means well fitted curve in the direction sought with a large enough effect in the repeat runs; an effect the other way counts as inactive or inconclusive; further: nearly all actives have a fitted effect of over 55% in size; further: potency means the concentration at half of the fitted maximal effect)
# How it was run: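 Viability counter-screen: KeratinoSens reporter cells, DMSO-delivered compounds, 23 h at 37 C, CellTiter-Fluor fluorescence.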
# [2] = Nuclear factor erythroid 2-related factor 2/antioxidant responsive element (Nrf2/ARE) small molecule agonists: luciferase reporter gene qHTS assay in human keratinocytes (AID 1919969); further: nearly all actives have a fitted effect of over 35% in size; further: potency means the concentration at half of the fitted maximal effect
# [3] = biological target: Gonadotropin-releasing hormone receptor (Homo sapiens) (UniProt P30968); assay: Human gonadotropin-releasing hormone receptor (GnRHR) small molecule agonists, calcium flux assay in GnRHR-HEK293 cells (AID 1920063); further: nearly all actives have a fitted effect of over 35% in size
# Sequence of Gonadotropin-releasing hormone receptor (Homo sapiens) (P30968 whole entry, looked up): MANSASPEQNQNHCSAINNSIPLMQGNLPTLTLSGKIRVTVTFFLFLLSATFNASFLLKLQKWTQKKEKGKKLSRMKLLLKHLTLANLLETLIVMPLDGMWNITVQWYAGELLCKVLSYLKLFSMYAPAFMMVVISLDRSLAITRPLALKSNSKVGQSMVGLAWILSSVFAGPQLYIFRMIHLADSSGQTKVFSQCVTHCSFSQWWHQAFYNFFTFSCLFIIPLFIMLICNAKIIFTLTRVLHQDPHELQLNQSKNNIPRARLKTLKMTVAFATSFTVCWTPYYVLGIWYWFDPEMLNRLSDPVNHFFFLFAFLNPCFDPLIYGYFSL
# How it was run: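 Tox21-format agonist screen using human GnRHR-expressing HEK293 cells and a fluorescent calcium dye; kinetic 3-min fluorescence reading after compound addition, 15-point concentration series run in triplicate.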
# [4] = biological target: KiSS-1 receptor (Homo sapiens) (UniProt Q969F8); assay: Human kisspeptin (KISS1R) small molecule agonists, calcium flux assay in KISS1R-HEK293 cells (AID 1920064; active means well fitted curve in the direction sought with a large enough effect in the repeat runs; an effect the other way counts as inactive or inconclusive)
# Sequence of KiSS-1 receptor (Homo sapiens) (Q969F8 whole entry, looked up): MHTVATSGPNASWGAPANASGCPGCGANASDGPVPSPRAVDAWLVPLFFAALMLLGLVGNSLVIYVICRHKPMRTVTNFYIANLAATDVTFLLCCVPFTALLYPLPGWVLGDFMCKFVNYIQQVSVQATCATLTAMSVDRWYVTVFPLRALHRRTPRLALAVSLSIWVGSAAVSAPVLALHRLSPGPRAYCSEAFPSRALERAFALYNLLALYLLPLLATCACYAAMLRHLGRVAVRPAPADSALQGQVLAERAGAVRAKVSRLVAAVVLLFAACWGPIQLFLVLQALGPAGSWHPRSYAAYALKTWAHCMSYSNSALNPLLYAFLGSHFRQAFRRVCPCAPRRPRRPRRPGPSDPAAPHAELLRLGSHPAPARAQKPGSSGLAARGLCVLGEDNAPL
# How it was run: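 Intracellular calcium mobilization in KISS1R-HEK293 cells was recorded by fluorescence (Ex/Em 480/540) for 3 min following compound addition to cells pre-loaded 1 h with calcium dye.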
# [5] = G protein-coupled receptor (GPCR) small molecule agonists, calcium flux assay: HEK293 wild type cell line counter screen (AID 1920065)
# How it was run: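 In this agonist-mode screen, ATP is the positive control and DMSO the vehicle. Cells grow 18 h before a 1 h dye incubation at 37 C; signal is taken at Ex/Em 480/540 over 3 min.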
# [6] = p53 small molecule agonists, cell-based qHTS assay with human liver microsomes (AID 1963577);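 further: p53 response element beta-lactamase reporter cells with liver microsomes plus NADPH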
# How it was run: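 Reporter activation was measured by LiveBLAzer fluorescence intensity in p53RE-bla cells, which had been exposed to compounds for 16 h at 37 C alongside 0.5 mg/mL human liver microsomes and 0.5 mg/mL NADPH (final concentrations).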
# [7] = p53 small molecule agonists, cell-based qHTS assay with rat liver microsomes (AID 1963578)
# How it was run: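 Compound in DMSO added to p53RE-bla cells 5 h post-plating; rat microsomes/NADPH 0.5 mg/mL final; 16 h, 37 C; LiveBLAzer 2 h RT.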
# [8] = p53 small molecule agonists, cell-based qHTS assay with human liver microsomes: qHTS cell viability counter screen (AID 1963579); further: nearly all actives have a fitted effect of over 45% in size
# How it was run: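 HLM-supplemented (0.5 mg/mL final) and NADPH-supplemented (0.5 mg/mL final) p53RE-bla cultures, 4,000 cells per well, were dosed with compounds in DMSO for 16 h at 37 C; luminescent ATP detection (CellTiter-Glo, 30 min, room temperature) quantified surviving cells.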
# [9] = p53 small molecule agonists, cell-based qHTS assay with rat liver microsomes: qHTS cell viability counter screen (AID 1963580); further: nearly all actives have a fitted effect of over 45% in size
# How it was run: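 p53RE-bla HCT-116 cells were exposed 16 h at 37 C to compounds with rat liver microsomes (0.5 mg/mL) and NADPH (0.5 mg/mL). Viability was measured in the same wells as ATP content by CellTiter-Glo luminescence.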
# [10] = p53 small molecule agonists, cell-based qHTS assay: qHTS cell viability counter screen (AID 1963581); further: nearly all actives have a fitted effect of over 45% in size
# How it was run: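 Compounds are pinned onto HCT-116 p53RE-bla cells and left 16 h at 37 C. Following the reporter FRET read, ATP is quantified by CellTiter-Glo luminescence after 30 min at room temperature.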
# [11] = biological target: 5-hydroxytryptamine receptor 2A (Homo sapiens) (UniProt P28223); assay: 5-hydroxytryptamine receptor 2A (HTR2A) small molecule antagonists, cell-based qHTS assay (AID 1963586); further: nearly all actives have a fitted effect of over 45% in size; further: potency means the concentration at half of the fitted maximal effect
# Sequence of 5-hydroxytryptamine receptor 2A (Homo sapiens) (P28223 whole entry, looked up): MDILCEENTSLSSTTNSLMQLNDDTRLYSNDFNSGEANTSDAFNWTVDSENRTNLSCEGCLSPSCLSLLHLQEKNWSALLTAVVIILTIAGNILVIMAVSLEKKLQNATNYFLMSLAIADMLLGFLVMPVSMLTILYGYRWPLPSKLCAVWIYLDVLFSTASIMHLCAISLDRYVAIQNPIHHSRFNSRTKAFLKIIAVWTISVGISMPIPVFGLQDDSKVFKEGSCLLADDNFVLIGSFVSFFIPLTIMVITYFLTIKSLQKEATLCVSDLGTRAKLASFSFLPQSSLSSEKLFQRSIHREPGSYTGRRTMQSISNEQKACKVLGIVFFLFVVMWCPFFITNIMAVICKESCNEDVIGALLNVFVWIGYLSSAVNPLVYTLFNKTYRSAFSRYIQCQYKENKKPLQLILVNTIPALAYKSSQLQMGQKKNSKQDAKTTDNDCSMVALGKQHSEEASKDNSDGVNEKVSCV
# How it was run: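 Antagonist-mode intracellular calcium assay: DOI (4 nM) added after 5 min compound pre-incubation at room temperature to dye-loaded HTR2A-CHO cells. Fluorescence followed for 3 min, sampled every second.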
# [12] = biological target: 5-hydroxytryptamine receptor 2A (Homo sapiens) (UniProt P28223); assay: 5-hydroxytryptamine receptor 2A (HTR2A) small molecule agonists, cell-based qHTS assay (AID 1963587); further: nearly all actives have a fitted effect of over 30% in size; further: potency means the concentration at half of the fitted maximal effect
# How it was run: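 CHO cells stably expressing human HTR2A, plated 18 h, loaded with calcium dye 1 h at 37 C. Agonist mode: compounds added and intracellular calcium fluorescence recorded kinetically for 2 min at 1 sec intervals.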
# [13] = biological target: Muscarinic acetylcholine receptor M1 (Homo sapiens) (UniProt P11229); assay: Cholinergic receptor muscarinic 1 (CHRM1) small molecule agonists, cell-based qHTS assay (AID 1963589); further: nearly all actives have a fitted effect of over 35% in size
# Sequence of Muscarinic acetylcholine receptor M1 (Homo sapiens) (P11229 whole entry, looked up): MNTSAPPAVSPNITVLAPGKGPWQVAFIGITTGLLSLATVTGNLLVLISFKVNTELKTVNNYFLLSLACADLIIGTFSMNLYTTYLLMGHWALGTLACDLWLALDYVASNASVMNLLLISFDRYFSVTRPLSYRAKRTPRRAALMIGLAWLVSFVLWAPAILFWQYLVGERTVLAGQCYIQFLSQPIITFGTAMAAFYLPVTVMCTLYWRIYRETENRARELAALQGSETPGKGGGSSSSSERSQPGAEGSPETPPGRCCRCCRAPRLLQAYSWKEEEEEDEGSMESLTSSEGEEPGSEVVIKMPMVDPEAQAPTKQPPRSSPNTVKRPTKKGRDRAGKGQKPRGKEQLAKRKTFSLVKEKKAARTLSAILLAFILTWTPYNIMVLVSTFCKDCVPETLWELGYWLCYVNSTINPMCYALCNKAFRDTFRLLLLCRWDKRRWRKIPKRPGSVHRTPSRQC
# How it was run: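 Stable CHRM1-CHO cells (human receptor) were incubated 18 h, dye-loaded for 1 h at 37 C and exposed to test compounds for agonist activity, with calcium-dependent fluorescence followed kinetically.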
# [14] = cAMP Responsive Elements (CRE) small molecule agonists, cell-based qHTS assay (AID 1963590)
# How it was run: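 FRET-based beta-lactamase readout (LiveBLAzer B/G, 2 h RT) quantified CRE activation in HEK 293T CRE-bla cells after 3 h treatment with DMSO-dissolved compounds.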
# [15] = biological target: Beta-2 adrenergic receptor (Homo sapiens) (UniProt P07550); assay: Adrenergic beta2 receptor (ADRB2) small molecule antagonists, cell-based qHTS assay (AID 1963592); further: nearly all actives have a fitted effect of over 50% in size; further: potency means the concentration at half of the fitted maximal effect
# Sequence of Beta-2 adrenergic receptor (Homo sapiens) (P07550 whole entry, looked up): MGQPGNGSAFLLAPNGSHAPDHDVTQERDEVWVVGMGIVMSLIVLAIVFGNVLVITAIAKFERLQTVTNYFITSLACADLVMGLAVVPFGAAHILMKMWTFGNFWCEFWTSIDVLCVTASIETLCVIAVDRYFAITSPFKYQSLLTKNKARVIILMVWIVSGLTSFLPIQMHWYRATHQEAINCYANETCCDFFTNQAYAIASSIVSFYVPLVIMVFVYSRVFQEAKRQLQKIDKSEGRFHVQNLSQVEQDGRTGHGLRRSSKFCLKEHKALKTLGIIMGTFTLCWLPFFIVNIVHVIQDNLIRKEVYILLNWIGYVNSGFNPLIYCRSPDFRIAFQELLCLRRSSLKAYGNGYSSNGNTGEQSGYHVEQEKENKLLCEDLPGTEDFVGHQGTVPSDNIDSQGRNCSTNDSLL
# How it was run: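 Cells (CHO, stable ADRB2 overexpression) incubated 18-20hr at 37C; compounds added from DMSO; agonist mix (1nM isoproterenol, 100uM IBMX, 25uM Ro-20-1724) added; 0.5hr RT; d2-cAMP and anti-cAMP-cryptate added; 1hr RT; 665/615 nm read.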
# [16] = biological target: D(2) dopamine receptor (Homo sapiens) (UniProt P14416); assay: Dopamine D2 receptor (DRD2) small molecule agonists, cell-based qHTS assay (AID 1963594); further: nearly all actives have a fitted effect of over 35% in size
# Sequence of D(2) dopamine receptor (Homo sapiens) (P14416 whole entry, looked up): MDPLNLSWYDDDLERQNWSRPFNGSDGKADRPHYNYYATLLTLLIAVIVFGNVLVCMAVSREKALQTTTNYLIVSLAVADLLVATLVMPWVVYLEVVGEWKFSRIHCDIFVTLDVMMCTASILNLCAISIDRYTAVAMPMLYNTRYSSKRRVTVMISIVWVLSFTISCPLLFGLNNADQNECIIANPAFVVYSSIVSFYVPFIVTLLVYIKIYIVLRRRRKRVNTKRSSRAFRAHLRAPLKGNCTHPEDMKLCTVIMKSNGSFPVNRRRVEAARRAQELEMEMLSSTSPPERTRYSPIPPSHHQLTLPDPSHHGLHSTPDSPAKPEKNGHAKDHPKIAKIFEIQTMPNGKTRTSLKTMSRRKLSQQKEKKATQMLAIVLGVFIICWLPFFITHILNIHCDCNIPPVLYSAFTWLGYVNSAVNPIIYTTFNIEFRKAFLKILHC
# How it was run: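 HEK293 cells stably expressing human DRD2, pre-treated with PDE inhibitor Ro20-1724 (0.1 mM final) and compound 10 min at room temperature, then stimulated with NKH477 (200nM […]) for 30 min. cAMP read by HTRF (665/620 nm).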
# [17] = biological target: D(2) dopamine receptor (Homo sapiens) (UniProt P14416); assay: Dopamine D2 receptor (DRD2) small molecule antagonists, cell-based qHTS assay (AID 1963595; active means well fitted inhibition curve with a large enough effect in the signal ratio in the repeat runs, with a control signal flat; the % refers to the signal ratio)
# How it was run: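 HTRF cAMP read-out at 665 and 620 nm emission (340 nm excitation). Antagonist mode: compounds were tested against 12 nM quinpirole in DRD2-HEK293 cells, with 200 nM NKH477 raising cAMP and 0.1 mM Ro20-1724 blocking its breakdown.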
# [18] = biological target: Muscarinic acetylcholine receptor M1 (Homo sapiens) (UniProt P11229); assay: Cholinergic receptor muscarinic 1 (CHRM1) small molecule antagonists, cell-based qHTS assay (AID 1963588); further: nearly all actives have a fitted effect of over 40% in size
# How it was run: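 CHRM1-CHO calcium-flux assay, antagonist mode. Cells were seeded 18 h, dye-loaded 1 h at 37 C and given compound for 5 min at RT, then acetylcholine was added at 50nM. FDSS fluorescence was read 3 min; 15 concentrations, three runs.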
# [19] = cAMP Responsive Elements (CRE) small molecule antagonists, cell-based qHTS assay (AID 1963591; active means well fitted inhibition curve with a large enough effect in the signal ratio in the repeat runs, not every such curve was filed as active; the % refers to the signal ratio)
# How it was run: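 qHTS in CRE-bla HEK 293T cells: compound in DMSO, then 0.25 uM NKH477 (final), 3 h at 37 °C/5% CO2; beta-lactamase FRET read-out after 2 h substrate incubation.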
# [20] = biological target: Beta-2 adrenergic receptor (Homo sapiens) (UniProt P07550); assay: Adrenergic beta2 receptor (ADRB2) small molecule agonists, cell-based qHTS assay (AID 1963593);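 further: CHO cells stably overexpressing human ADRB2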
# How it was run: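 CHO cells stably over-expressing ADRB2 were plated overnight at 37C, then dosed with compounds plus a stimulation mix containing 100uM IBMX and 25uM Ro-20-1724 for 0.5hr at room temperature. cAMP was measured by HTRF competition, 1hr.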
Structure (SMILES),Potency [1],Potency [2],Potency [3],outcome [4],outcome [5],Potency [6],Potency [7],Potency [8],Potency [9],Potency [10],Potency [11],Potency [12],Potency [13],Potency [14],Potency [15],Potency [16],Potency [17],Potency [18],Potency [19],Potency [20]
CC(=O)Nc1cccc(C)c1,inactive,inactive,inactive,inactive,inactive,inactive,inactive,inactive,inactive,inactive,inactive,inactive,inactive,inactive,inactive,inactive,inactive,–,–,–
CC(C)OC(=O)c1ccccc1,inactive,inactive,inactive,inactive,inactive,inactive,inactive,inactive,inactive,inactive,inactive,–,–,inactive,inactive,inactive,inactive,inactive,inactive,–
CCNC(=O)N1CCN(CCCC(c2ccc(F)cc2)c2ccc(F)cc2)CC1,inactive,inactive,inactive,inactive,inactive,inactive,inactive,inactive,inactive,inactive,0.23 µM (active),inactive,inactive,inactive,inactive,inactive,–,–,–,–
CO[C@H]1C=CO[C@@]2(C)Oc3c(C)c(O)c4c(O)c(cc(O)c4c3C2=O)NC(=O)/C(C)=C\C=C/[C@H](C)[C@H](O)[C@@H](C)[C@@H](O)[C@@H](C)[C@H](OC(C)=O)[C@@H]1C,54.9 µM (active),27.5 µM (active),inactive,inactive,inactive,inactive,inactive,inactive,inactive,inactive,inactive,inactive,inactive,–,–,inactive,–,–,inactive,–
CCCCCCCCSCc1cc(C)c(O)c(CSCCCCCCCC)c1,inactive,61.1 µM (active),inactive,inactive,inactive,inactive,inactive,inactive,inactive,inactive,inactive,inactive,inactive,–,inactive,inactive,inactive,inactive,–,inactive
C=CCNc1nc(NCC=C)nc(N2CCN(C(c3ccc(F)cc3)c3ccc(F)cc3)CC2)n1,4.22 µM (active),inactive,inactive,inactive,inactive,inactive,inactive,inactive,inactive,inactive,5.16 µM (active),2.68 µM (active),–,inactive,11.9 µM (active),inactive,inactive,inactive,inactive,–
CNC(=O)CN(CCN(CCN(CC(=O)[O-])CC(=O)NC)CC(=O)[O-])CC(=O)[O-].O.[Gd+3],inactive,inactive,inactive,inactive,inactive,inactive,inactive,inactive,inactive,inactive,–,inactive,inactive,inactive,inactive,–,inactive,–,inactive,–
C=C(C)C1CC=C(C)C(O)C1 (configuration not stated),inactive,inactive,inactive,inactive,inactive,inactive,inactive,inactive,inactive,inactive,–,inactive,inactive,inactive,inactive,inactive,–,inactive,inactive,–
O=C(OCC(COC(=O)c1ccccc1)(COC(=O)c1ccccc1)COC(=O)c1ccccc1)c1ccccc1,inactive,inactive,inactive,inactive,inactive,inactive,inactive,inactive,inactive,inactive,–,inactive,inactive,–,inactive,inactive,inactive,inactive,inactive,inactive
Cc1ccnc(NS(=O)(=O)c2ccc(N)cc2)n1,inactive,inactive,inactive,inactive,inactive,inactive,inactive,inactive,inactive,inactive,–,–,–,inactive,inactive,–,inactive,–,inactive,–
C[C@]12CCC(=O)C=C1CC[C@@H]1[C@@H]2[C@@H](O)C[C@@]2(C)[C@H]1CC[C@]2(O)C(=O)COC(=O)CCC(=O)O,inactive,inactive,inactive,inactive,inactive,inactive,inactive,inactive,inactive,inactive,–,inactive,inactive,inactive,inactive,inactive,inactive,inactive,inactive,inactive
C/C=C(/C(=C/C)c1ccc(OC(C)=O)cc1)c1ccc(OC(C)=O)cc1,inactive,inactive,inactive,inactive,inactive,inactive,inactive,inactive,inactive,inactive,–,inactive,inactive,inactive,inactive,inactive,inactive,inactive,–,–
Clc1cc(Cl)c(Cl)nc1Cl,inactive,inactive,inactive,inactive,inactive,inactive,inactive,inactive,inactive,inactive,–,24.6 µM (active),inactive,inactive,inactive,–,inactive,inactive,inactive,–
c1ccc(-c2nn[nH]n2)cc1,inactive,inactive,inactive,inactive,inactive,inactive,inactive,inactive,inactive,inactive,–,inactive,inactive,inactive,inactive,inactive,inactive,inactive,inactive,–
